Drawing on PubChem BioAssay (EPA / NIEHS), this text covers outcome and AC50 for 4 molecules.

Where “and” joins values, the source holds several entries; their conditions need not be identical. Equal entries are not always repeated. Records with an inconclusive call do not appear. Where a structure was tested more than once in an assay, its records may differ in their call. Calls of active or inactive are those of the source. How the source made its calls, unless noted: active means hit-call score of the fitted dose curve at least 0.9, where 1 is the maximum; inactive means score below 0.9.

In test [1] the target is Paired box protein Pax-6 (Homo sapiens) (UniProt P26367). Description: ATG_Pax6_CIS: Attagene CIS-FACTORIAL HepG2 Assay for human Paired Box 6 (PAX6) (AID 2282956). Particulars: HepG2 CIS-FACTORIAL PAX6 reporter transcription, RNA readout; actives raise or lower the signal. In a few lines: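 Readout: reporter transcript fluorescence after RT-PCR and capillary electrophoresis. Cells: HepG2, transiently transfected with cis-regulated MRTUs. Exposure 24 h. Gain or loss of signal fitted bidirectionally relative to DMSO.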

Test [2] in a line: ATG_PXRE_CIS: Attagene CIS-FACTORIAL HepG2 Assay for human Pregnane X Receptor Element (PXRE) (AID 2282957). Particulars: HepG2 Attagene CIS-FACTORIAL PXRE reporter, mRNA; actives raise or lower the signal. Put shortly: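 After a 24 h chemical incubation, total RNA from transfected HepG2 cells was reverse-transcribed and reporter cDNA amplified, FAM-labeled, HpaI-digested and sized by capillary electrophoresis. DMSO served as baseline for bidirectional curve fitting.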

Test [3] in a line: ATG_RORE_CIS: Attagene CIS-FACTORIAL HepG2 Assay for human RAR-related Orphan Receptor Element (RORE) (AID 2282959). Particulars: HepG2 Attagene cis-factorial RORE reporter, mRNA; actives raise or lower the signal. In a few lines: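 Readout: fluorescent reporter mRNA by RT-PCR plus capillary electrophoresis, 24 h after dosing transfected HepG2 cells. Endogenous transcription factor activity on a cis promoter element is measured. Gain or loss of signal fitted against DMSO.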

Test [4] can be described thus: ATG_Sox_CIS: Attagene CIS-FACTORIAL HepG2 Assay for human SRY-box transcription factor (SOX) (AID 2282960). Particulars: HepG2 Attagene cis-factorial SOX reporter, mRNA; actives raise or lower the signal. In a few lines:
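Read-out: fluorescent RT-PCR products of SOX1-linked reporter transcripts resolved by capillary electrophoresis, fitted bidirectionally against DMSO. Transiently transfected HepG2 cells, 24 h after chemical exposure, endogenous transcription factor activity.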

Test [5] concerns the target Transcription factor Sp1 (Homo sapiens) (UniProt P08047). Kind of test: ATG_Sp1_CIS: Attagene CIS-FACTORIAL HepG2 Assay for human Specificity Protein 1 (Sp1) (AID 2282961). Particulars: HepG2 Sp1 cis-reporter transcription, actives raise or lower the signal. In a few lines:
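Read-out: fluorescence of 6-FAM-labeled, HpaI-digested RT-PCR products separated by capillary electrophoresis. HepG2 cells carried transfected cis-element reporter units and were exposed to chemicals for 24 h; gain or loss of signal fitted relative to DMSO.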

Test [6] in a line: ATG_SREBP_CIS: Attagene CIS-FACTORIAL HepG2 Assay for human Sterol Regulatory Element Binding (SREBP) (AID 2282962). Particulars: HepG2 Attagene cis-factorial SREBP reporter, mRNA; actives raise or lower the signal. In a few lines: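 Readout: fluorescent reporter-transcript peaks resolved by capillary electrophoresis after RT-PCR. Cells were human HepG2 carrying transfected cis-promoter reporter constructs, dosed for 24 h. Gain or loss of signal was fitted against DMSO controls.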

Test [7] deals with Signal transducer and activator of transcription 3 (Homo sapiens) (UniProt P40763). Kind of test: ATG_STAT3_CIS: Attagene CIS-FACTORIAL HepG2 Assay for human Signal Transducer and Activator of Transcription 3 (STAT3) (AID 2282963). The following applies: HepG2, Attagene cis-factorial STAT3 reporter transcription; actives raise or lower the signal. In a few lines:
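Cis-factorial format: endogenous transcription factors in HepG2 drive transfected reporter units. After 24 h treatment, reporter RNA was reverse-transcribed, amplified, FAM-labelled and HpaI-digested before CE analysis; activity scored in both directions against DMSO.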

Test [8] is described as follows: ATG_TA_CIS: Attagene CIS-FACTORIAL HepG2 Assay for human TA Basal Promoter (AID 2282964). The following applies: HepG2 Attagene CIS-factorial TA basal promoter reporter; actives raise or lower the signal. Put shortly:
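Steps: transfect HepG2 with MRTUs; dose 24 h; isolate RNA, DNase-treat, reverse-transcribe; PCR and FAM-label reporter cDNA; digest with HpaI 2h at 37 C; run capillary electrophoresis. Activity fitted both directions against DMSO.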

Test [9] can be described thus: ATG_TCF_b_cat_CIS: Attagene CIS-FACTORIAL HepG2 Assay for human T-Cell-Factor with beta-catenin (TCF/b-cat) (AID 2282965). The following applies: HepG2 TCF/beta-catenin cis-reporter transcription, actives raise or lower the signal. Put shortly:
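Measured: reporter mRNA in HepG2 transiently transfected with cis-promoter reporter units, 24 h after chemical addition. Fitting was bidirectional, DMSO as negative control.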

Test [10] is described as follows: ATG_TAL_CIS: Attagene CIS-FACTORIAL HepG2 Assay for human TAL Basal Promoter (AID 2282966).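 Further: background control endpoint measuring basal TAL promoter reporter mRNA not a specific factor.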 The following applies: HepG2 Attagene cis-factorial TAL promoter reporter; actives raise or lower the signal. In a few lines: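 Basal-promoter background-control endpoint from a multiplexed HepG2 reporter panel. Cells were exposed 24 h, then reporter mRNA was read by RT-PCR/CE fluorescence and fitted in both directions relative to DMSO.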

A short description of test [11]: ATG_TGFb_CIS: Attagene CIS-FACTORIAL HepG2 Assay for human Transforming Growth Factor (TGF) (AID 2282967). The following applies: HepG2 Attagene CIS TGFb reporter, mRNA transcription; actives raise or lower the signal. In a few lines: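 Cells were dosed for 24 hours, after which total RNA was reverse-transcribed and reporter sequences amplified, labeled and sized by capillary electrophoresis. Activity was fitted in both directions against DMSO.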

Test [12] is described as follows: ATG_VDRE_CIS: Attagene CIS-FACTORIAL HepG2 Assay for human Vitamin D Receptor Element (VDRE) (AID 2282968). Particulars: HepG2 VDRE cis-reporter transcription, actives raise or lower the signal. In a few lines:
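Measures endogenous factor activity through cis-element-driven reporter transcripts in transiently transfected HepG2. Cells are treated 24 h; reporter mRNA is quantified by RT-PCR and capillary electrophoresis; fitting is bidirectional.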

The target of test [13] is Nuclear receptor subfamily 1 group I member 3 (Homo sapiens) (UniProt Q14994). Description: ATG_CAR_TRANS: Attagene TRANS-FACTORIAL HepG2 Assay for human Constitutive Androstane Receptor (CAR) (AID 2282969; active means hit-call score of the fitted dose curve at least 0.9, where 1 is the maximum;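 further: activators raise reporter mRNA above DMSO so AC50 marks induction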). Particulars: HepG2 Attagene TRANS-FACTORIAL CAR reporter. Put shortly: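 Signal is reporter mRNA induction relative to DMSO, measured 24 h after dosing by RT-PCR with fluorescent primer extension and capillary electrophoresis. Human HepG2 liver cells carried transiently transfected chimeric NR-Gal4/GAL4-UAS reporter constructs.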

The target of test [14] is Estrogen receptor (Homo sapiens) (UniProt P03372). Description: ATG_ERa_TRANS: Attagene TRANS-FACTORIAL HepG2 Assay for human Estrogen Receptor alpha (ERa) (AID 2282970; active means hit-call score of the fitted dose curve at least 0.9, where 1 is the maximum). The following applies: HepG2 Attagene TRANS ERa GAL4 reporter, mRNA. Put shortly:
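Gal4-fusion ERa transactivation, measured as reporter transcript level in transiently transfected HepG2 cells. Exposure 24 h; RT-PCR plus capillary electrophoresis with fluorescence detection.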

For test [15], the target named is X-box-binding protein 1 (Homo sapiens) (UniProt P17861). Description: ATG_Xbp1_CIS: Attagene CIS-FACTORIAL HepG2 Assay for human X-box Binding Protein 1 (XBP1) (AID 2282972). Particulars: HepG2 XBP1 cis-element reporter, Attagene multiplex; actives raise or lower the signal. In a few lines: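 Read-out: fluorescent reporter mRNA fragments resolved by capillary electrophoresis after RT-PCR. Human HepG2 liver cells carried transfected cis-promoter reporter units and were exposed to chemicals for 24 hours. Gain or loss of signal fitted relative to DMSO baseline.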

Test [16] in a line: ATG_M_19_TRANS: Attagene TRANS-FACTORIAL HepG2 Assay for M19 Transcription Factor (Internal Marker) (AID 2282974; active means hit-call score of the fitted dose curve at least 0.9, where 1 is the maximum). Particulars: HepG2 Attagene TRANS-FACTORIAL M19 internal marker reporter. Put shortly: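 24 h chemical exposure of transiently transfected HepG2 (MRTU library). RNA → oligo(dT) RT → PCR → 6-FAM labelling → HpaI cut → CE fluorescence. Positive-direction fit vs DMSO baseline; background internal-marker readout.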

A short description of test [17]: ATG_GAL4_TRANS: Attagene TRANS-FACTORIAL HepG2 Assay for GAL4 (Internal Marker) (AID 2282976; active means hit-call score of the fitted dose curve at least 0.9, where 1 is the maximum). The following applies: HepG2 Attagene TRANS GAL4 internal marker reporter. In a few lines: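 Background-control readout: GAL4-UAS reporter transcript in transiently transfected HepG2 cells after 24 h compound exposure. Measured by RT-PCR, 6-FAM primer extension, HpaI digest and capillary electrophoresis; gain-of-signal fit versus DMSO.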

The nature of test [18]: ATG_PPRE_CIS: Attagene CIS-FACTORIAL HepG2 Assay for human Peroxisome Proliferator-activated Response Element (PPRE) (AID 2282958). Particulars: HepG2 PPRE cis-element reporter, Attagene transcription factor profiling; actives raise or lower the signal. Put shortly:
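Read-out: fluorescent reporter mRNA fragments resolved by capillary electrophoresis after RT-PCR. HepG2 cells carried transiently transfected PPRE-driven cis reporter constructs and were dosed for 24 h; gain or loss of signal fitted relative to DMSO.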

For test [19], the target named is Steroid hormone receptor ERR1 (Homo sapiens) (UniProt P11474). Kind of test: ATG_ERRa_TRANS: Attagene TRANS-FACTORIAL HepG2 Assay for human Estrogen-Related Receptor alpha (ERRa) (AID 2282971; active means hit-call score of the fitted dose curve at least 0.9, where 1 is the maximum). Particulars: HepG2 Attagene TRANS reporter, ERRa transactivation. Put shortly: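 HepG2 cells transiently transfected with GAL4-UAS reporter units and chimeric NR-Gal4 constructs; after 24 hour compound incubation, reporter mRNA quantified by RT-PCR, fluorescent labelling and capillary electrophoresis, gain of signal versus DMSO.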

The target in test [20] is Estrogen-related receptor gamma (Homo sapiens) (UniProt P62508). Description: ATG_ERRg_TRANS: Attagene TRANS-FACTORIAL HepG2 Assay for human Estrogen-Related Receptor gamma (ERRg) (AID 2282977; active means hit-call score of the fitted dose curve at least 0.9, where 1 is the maximum;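 further: hits increase reporter signal over DMSO so potencies reflect activators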). Particulars: HepG2 Attagene TRANS reporter, ERRg transactivation. Put shortly: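 Readout: fluorescent reporter-mRNA fragments resolved by capillary electrophoresis after RT-PCR and HpaI cut. Cells: transiently transfected HepG2 carrying GAL4-UAS reporters driven by exogenous NR-Gal4 chimeras, dosed 24 h. Activity fitted upward relative to DMSO baseline.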
Chain of Estrogen-related receptor gamma (Homo sapiens) (P62508 whole entry, looked up, the tested form may be a part): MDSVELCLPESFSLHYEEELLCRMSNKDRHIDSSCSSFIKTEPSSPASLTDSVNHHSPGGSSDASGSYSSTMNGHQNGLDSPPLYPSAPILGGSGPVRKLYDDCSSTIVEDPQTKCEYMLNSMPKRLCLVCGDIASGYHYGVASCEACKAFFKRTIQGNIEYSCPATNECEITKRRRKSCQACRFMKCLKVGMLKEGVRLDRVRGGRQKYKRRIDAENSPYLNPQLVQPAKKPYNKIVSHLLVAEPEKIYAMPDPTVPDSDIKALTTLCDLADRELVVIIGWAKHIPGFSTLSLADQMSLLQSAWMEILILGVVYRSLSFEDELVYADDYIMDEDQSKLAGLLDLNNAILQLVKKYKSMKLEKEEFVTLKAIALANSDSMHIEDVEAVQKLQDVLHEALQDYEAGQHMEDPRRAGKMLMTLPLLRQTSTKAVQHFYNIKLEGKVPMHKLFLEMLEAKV

Chain of Paired box protein Pax-6 (Homo sapiens) (P26367 whole entry, looked up): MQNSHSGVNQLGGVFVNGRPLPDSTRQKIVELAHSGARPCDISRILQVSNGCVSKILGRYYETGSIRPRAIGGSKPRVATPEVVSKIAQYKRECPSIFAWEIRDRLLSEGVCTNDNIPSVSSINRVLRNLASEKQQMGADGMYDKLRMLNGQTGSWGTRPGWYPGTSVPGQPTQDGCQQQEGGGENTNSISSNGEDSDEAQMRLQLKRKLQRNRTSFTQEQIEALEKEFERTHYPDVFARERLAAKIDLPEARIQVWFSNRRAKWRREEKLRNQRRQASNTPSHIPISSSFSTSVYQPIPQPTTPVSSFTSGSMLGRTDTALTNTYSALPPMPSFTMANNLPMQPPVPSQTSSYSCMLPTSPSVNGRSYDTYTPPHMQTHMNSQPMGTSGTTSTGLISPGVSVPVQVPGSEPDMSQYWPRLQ
Chain of Signal transducer and activator of transcription 3 (Homo sapiens) (P40763 whole entry, looked up): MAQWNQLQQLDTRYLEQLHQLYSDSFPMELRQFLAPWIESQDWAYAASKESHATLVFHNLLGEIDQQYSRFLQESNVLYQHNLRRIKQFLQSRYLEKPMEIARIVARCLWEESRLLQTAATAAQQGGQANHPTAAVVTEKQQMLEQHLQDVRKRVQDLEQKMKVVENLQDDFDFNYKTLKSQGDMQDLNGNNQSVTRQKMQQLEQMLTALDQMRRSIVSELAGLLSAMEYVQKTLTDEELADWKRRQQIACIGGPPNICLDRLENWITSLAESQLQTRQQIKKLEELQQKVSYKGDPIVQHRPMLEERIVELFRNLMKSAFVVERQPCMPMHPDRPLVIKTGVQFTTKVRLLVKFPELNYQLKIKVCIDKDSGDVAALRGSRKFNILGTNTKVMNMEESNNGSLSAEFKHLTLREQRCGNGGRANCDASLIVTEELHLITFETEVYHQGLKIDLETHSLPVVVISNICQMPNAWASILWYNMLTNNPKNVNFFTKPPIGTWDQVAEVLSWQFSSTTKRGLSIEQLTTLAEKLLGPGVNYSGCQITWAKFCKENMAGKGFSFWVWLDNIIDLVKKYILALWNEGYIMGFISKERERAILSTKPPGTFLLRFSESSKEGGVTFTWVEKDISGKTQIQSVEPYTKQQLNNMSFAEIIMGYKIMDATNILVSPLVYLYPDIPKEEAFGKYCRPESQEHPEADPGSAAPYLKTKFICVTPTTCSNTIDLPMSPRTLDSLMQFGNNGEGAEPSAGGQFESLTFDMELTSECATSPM
Chain of X-box-binding protein 1 (Homo sapiens) (P17861 whole entry, looked up, the tested form may be a part): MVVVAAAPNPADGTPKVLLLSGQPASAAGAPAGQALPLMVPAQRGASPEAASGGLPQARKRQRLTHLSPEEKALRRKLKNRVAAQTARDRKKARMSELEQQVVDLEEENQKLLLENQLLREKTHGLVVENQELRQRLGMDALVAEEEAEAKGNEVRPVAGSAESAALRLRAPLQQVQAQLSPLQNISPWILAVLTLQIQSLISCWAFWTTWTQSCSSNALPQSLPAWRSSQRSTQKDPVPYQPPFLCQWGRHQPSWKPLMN
Chain of Transcription factor Sp1 (Homo sapiens) (P08047 whole entry, looked up): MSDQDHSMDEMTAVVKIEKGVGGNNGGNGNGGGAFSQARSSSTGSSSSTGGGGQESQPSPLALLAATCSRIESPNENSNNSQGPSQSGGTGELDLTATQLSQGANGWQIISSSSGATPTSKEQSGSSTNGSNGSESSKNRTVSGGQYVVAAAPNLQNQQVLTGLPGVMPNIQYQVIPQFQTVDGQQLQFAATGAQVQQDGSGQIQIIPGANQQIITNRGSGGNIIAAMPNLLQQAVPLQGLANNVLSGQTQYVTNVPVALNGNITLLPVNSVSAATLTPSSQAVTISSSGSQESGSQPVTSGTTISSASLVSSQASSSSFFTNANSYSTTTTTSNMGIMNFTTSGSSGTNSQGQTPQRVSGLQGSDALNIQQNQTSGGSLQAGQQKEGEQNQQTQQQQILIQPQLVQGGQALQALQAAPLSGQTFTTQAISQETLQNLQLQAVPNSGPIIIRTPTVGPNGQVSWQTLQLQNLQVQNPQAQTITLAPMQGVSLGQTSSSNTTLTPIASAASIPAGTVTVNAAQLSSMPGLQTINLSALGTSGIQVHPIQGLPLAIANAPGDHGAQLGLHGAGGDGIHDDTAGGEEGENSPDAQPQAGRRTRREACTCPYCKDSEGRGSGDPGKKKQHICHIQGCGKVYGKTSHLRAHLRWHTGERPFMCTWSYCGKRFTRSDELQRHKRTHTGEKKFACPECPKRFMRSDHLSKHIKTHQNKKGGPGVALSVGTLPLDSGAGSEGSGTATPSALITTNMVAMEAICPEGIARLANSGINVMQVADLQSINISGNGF
Chain of Nuclear receptor subfamily 1 group I member 3 (Homo sapiens) (Q14994 whole entry, looked up, the tested form may be a part): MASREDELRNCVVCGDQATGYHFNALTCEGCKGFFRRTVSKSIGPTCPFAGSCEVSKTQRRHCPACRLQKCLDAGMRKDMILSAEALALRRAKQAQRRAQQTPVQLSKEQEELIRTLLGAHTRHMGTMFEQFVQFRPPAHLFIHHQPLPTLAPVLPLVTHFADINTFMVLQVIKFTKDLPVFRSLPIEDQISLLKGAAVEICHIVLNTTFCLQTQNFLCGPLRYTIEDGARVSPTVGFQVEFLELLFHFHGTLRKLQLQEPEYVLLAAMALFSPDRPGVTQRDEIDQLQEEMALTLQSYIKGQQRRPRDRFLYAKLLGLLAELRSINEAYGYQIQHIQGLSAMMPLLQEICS
Chain of Estrogen receptor (Homo sapiens) (P03372 whole entry, looked up, the tested form may be a part): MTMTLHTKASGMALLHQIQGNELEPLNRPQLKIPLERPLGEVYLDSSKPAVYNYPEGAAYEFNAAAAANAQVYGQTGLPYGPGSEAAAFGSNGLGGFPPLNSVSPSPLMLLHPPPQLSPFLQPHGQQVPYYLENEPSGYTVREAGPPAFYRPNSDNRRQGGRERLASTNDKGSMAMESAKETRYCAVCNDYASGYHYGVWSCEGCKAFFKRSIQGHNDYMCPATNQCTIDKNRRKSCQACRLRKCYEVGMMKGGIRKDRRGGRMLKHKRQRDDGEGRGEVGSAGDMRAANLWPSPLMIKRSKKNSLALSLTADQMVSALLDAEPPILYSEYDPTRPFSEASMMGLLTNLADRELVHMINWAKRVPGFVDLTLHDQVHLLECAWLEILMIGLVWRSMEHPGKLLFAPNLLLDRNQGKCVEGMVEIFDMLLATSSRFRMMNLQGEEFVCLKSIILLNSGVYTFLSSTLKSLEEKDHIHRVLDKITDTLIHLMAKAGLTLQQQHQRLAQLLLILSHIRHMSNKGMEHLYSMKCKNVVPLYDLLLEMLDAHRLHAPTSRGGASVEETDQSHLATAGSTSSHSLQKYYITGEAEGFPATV
Chain of Steroid hormone receptor ERR1 (Homo sapiens) (P11474 whole entry, looked up, the tested form may be a part): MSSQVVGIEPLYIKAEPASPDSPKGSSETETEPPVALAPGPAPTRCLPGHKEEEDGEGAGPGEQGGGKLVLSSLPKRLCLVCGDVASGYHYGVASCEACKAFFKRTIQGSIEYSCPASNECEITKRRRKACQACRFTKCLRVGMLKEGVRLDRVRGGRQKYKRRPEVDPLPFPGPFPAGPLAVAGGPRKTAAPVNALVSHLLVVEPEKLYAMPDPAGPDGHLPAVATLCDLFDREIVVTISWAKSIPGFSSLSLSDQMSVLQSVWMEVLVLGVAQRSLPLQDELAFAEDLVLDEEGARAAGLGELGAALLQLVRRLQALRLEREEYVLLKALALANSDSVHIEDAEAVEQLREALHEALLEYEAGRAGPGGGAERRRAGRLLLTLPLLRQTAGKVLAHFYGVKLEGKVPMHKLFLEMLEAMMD

As for `O=C(O)Cn1c(=O)n(Cc2ccc(Br)cc2F)c(=O)c2ccc(Cl)cc21`, the molecule was classed as inactive in test [1], in test [3], in test [4], in test [5], in test [6] and in [7]. The call in test [8], in test [9], in [10], in test [11], in [13] and in test [14] was inactive. Further, the molecule was classed as inactive in test [15] and in test [16]. The AC50 (as a rule, the midpoint of the concentration-response curve, whichever way the signal moves) in test [2] is 8.54 µM (active); in [12], 27 µM (active).
For the molecule `CN1C(=O)CC[C@H]1c1cccnc1`, the outcome in test [1], in [2], in [3], in [4], in test [5] and in [6] was inactive. Besides, the result in test [7], in test [8], in test [9], in test [10], in [11] and in [15] was inactive. Besides, the outcome in test [17] was inactive.
As to `OCCO`, the molecule was called inactive in test [1], in [2], in test [18], in [4], in [5] and in test [6]. In addition, the result in test [7], in test [8], in test [9], in test [10], in test [11] and in test [12] was inactive. Also, the result in test [14], in [15], in test [16] and in test [17] was inactive.
Take `CC(C)(c1cc(Br)c(O)c(Br)c1)c1cc(Br)c(O)c(Br)c1`: the AC50 is 46 µM (active) and 42.9 µM (active) in test [1]; 7.93 µM (active) and 8.01 µM (active) in [2]; 41.4 µM (active) and 43.4 µM (active) in test [4]; 39.3 µM (active) and 31.9 µM (active) in test [5]; 31.7 µM (active) and 23 µM (active) in test [6]; 23.2 µM (active) in [8]. Moreover, the AC50 in test [9] is 42.6 µM (active) and 22.7 µM (active); in test [10], 43.7 µM (active); in test [11], 49 µM (active) and 58 µM (active); in test [12] it was 22.1 µM (active) and 22.6 µM (active); in test [15] it was 45.9 µM (active) and 42.9 µM (active). The result in test [7], in test [8], in test [10], in [13], in test [19] and in test [17] was inactive. In test [20], the outcome was inactive.
